Reference: PubChem BioAssay

These compounds were tested on Human papillomavirus type 1a E7 protein (residues 1-88) (assay: HPV1a E7 small-molecule binders, primary screen, biochemical, small-molecule microarray, residues 1-88, 635 nm (AID 1129)). Conditions: small-molecule microarray binding, fluorescence 635 nm; higher = more signal.
`CC#CC(=O)Oc1ccccc1C=CC(=O)OCC` showed a composite z-score of 0.69.
`CC(C)CNC(=O)[C@@]1(Cc2ccccc2I)c2ccccc2C(=O)N(C2CCCCC2)[C@H]1c1ccc(CO)cc1` was tested, and the composite z-score was 1.
`O=C(c1ccccc1)N1C(=O)[C@]2(COC(c3ccc(OCCCO)cc3)=N2)Cc2ccccc21` gave a composite z-score of 1.2.
Compound `CC(C)(C)OC(=O)CC[C@]1(C(=O)N2CCOCC2)N=C(c2ccc(OCCCO)cc2)O[C@H]1c1ccccc1N=[N+]=[N-]` has a composite z-score of 1.27.
`COCCOC(=O)N1C(=O)[C@@]2(c3cc(C#CCC(C(=O)OC)C(=O)OC)ccc31)[C@H](c1ccccc1OCCO)N1[C@H](c3ccccc3)[C@H](c3ccccc3)OC(=O)[C@H]1[C@@H]2C(=O)NC[C@H](O)c1ccccc1` was tested, and the composite z-score was 1.15.
In the case of `COCCCNC(=O)[C@]1(CCC(=O)OC(C)(C)C)N=C(c2ccc(OCCCO)cc2)O[C@@H]1c1ccccc1CN=[N+]=[N-]`, the composite z-score is reported as 1.26.
Compound `CCOC(=O)C1=C[C@@H](C(C)(C)C)N(S(=O)(=O)c2ccc(C)cc2)[C@H]1c1ccc(F)cc1` has a composite z-score of 1.21.
`COc1cc(NN2C(C(O)c3ccco3)C=CC3C(=O)N(c4ccccc4)C(=O)C32)cc(OC)c1OC` (stereo not given) gave a composite z-score of 1.06.
With `CCC(CC)C(O)C1C=CC2C(=O)NC(=O)C2N1Nc1ccc(Cl)cc1Cl` (stereo not given) the composite z-score was 1.18.
`CCCC[C@H]1OB(O)C[C@H]2C1=C(COC)Cn1c(=O)n(-c3ccccc3)c(=O)n12` was tested, and the composite z-score was 0.169.
In the case of `C=C(COC)/C(=C/C[C@@H](OC(C)=O)c1ccc(OCCO)cc1)c1cnc2ccccc2c1`, the composite z-score is reported as 0.328.
`CN(C)C(=O)[C@@]1(CCS(=O)(=O)c2ccccc2)COC(c2ccc(OCCCO)cc2)=N1` showed a composite z-score of 1.24.
For `CCCCCCc1nc(-c2ccc(OC)nc2)cc2c1[Si](C(C)C)(C(C)C)O[C@H]2c1ccccc1`, the composite z-score was -0.484.
Work on `O=C(CS)NCCCCCCNC(=O)[C@@H]1C[C@@H]2C(=O)N[C@@H](Cc3ccccc3)C(=O)N2[C@@H]1c1cccc(OCCO)c1` yielded a composite z-score of 1.23.
For `COC(=O)[C@@]1(Cc2ccc(OC)cc2)[C@H]2c3cc(C(=O)N(C)C)n(Cc4ccc(S(C)(=O)=O)cc4)c3C[C@H]2CN1C(=O)c1ccccc1`, the composite z-score was 1.26.
With `O=C1C[C@@](C(=O)NC2CC2)(c2ccc([N+](=O)[O-])cc2)[C@@H](c2ccc(CO)cc2I)N1C1CCCCC1` the composite z-score was 1.24.
`CN1C=C(C(=O)OCCS(C)(=O)=O)C(C(=O)OCCS(C)(=O)=O)=CC(c2ccc(CO)cc2)=CC1C1CC1` (stereo not given) gave a composite z-score of 0.138.
`O=C1NC(=O)C2C1C=CC(C(O)c1cc(C(F)(F)F)cc(C(F)(F)F)c1)N2Nc1ccccn1` (stereo not given) gave a composite z-score of 0.289.
In the case of `CN(C)CCCCCCNC(=O)[C@@H]1C[C@@H]2C(=O)N[C@@H](Cc3ccccc3)C(=O)N2[C@@H]1c1ccc(O)cc1`, the composite z-score is reported as 1.23.
`Cc1nc2cc(Br)ccc2c(=O)o1` gave a composite z-score of 0.628.
Compound `O=C(NC1CC1)[C@@H]1c2ccccc2C(=O)N(Cc2ccccc2Cl)[C@H]1c1ccc(CO)cc1` has a composite z-score of 0.981.
Compound `O[C@@H](Cc1ccccc1)[C@H]1C2C=CCCC=C2CN1Cc1cccc(Cl)c1` (stereo not given in full) has a composite z-score of 1.14.
With `COCCOC(=O)N1C(=O)[C@@]2(c3cc(C#CCNC(N)=O)ccc31)[C@H](C(=O)N1CCN(c3ncccn3)CC1)[C@H]1C(=O)O[C@H](c3ccccc3)[C@H](c3ccccc3)N1[C@@H]2c1ccc(OCCO)cc1` the composite z-score was 1.12.
In the case of `COCCOC(=O)N1C(=O)[C@@]2(c3cc(C#CCNC(N)=O)ccc31)[C@H](C(=O)Nc1nc3ccccc3s1)[C@H]1C(=O)O[C@H](c3ccccc3)[C@H](c3ccccc3)N1[C@@H]2c1ccc(OCCO)cc1`, the composite z-score is reported as 0.669.
With `CC(C)C(O)C1C=CC2C(=O)N(c3ccccc3)C(=O)C2N1Nc1ccc([N+](=O)[O-])cc1` (stereo not given) the composite z-score was 1.17.
In the case of `CCOC(=O)C[C@H]1[C@H](OC(=O)c2ccccc2-c2ccccc2)[C@@H](NC(=O)CC(C)C)c2cc(OCCCO)ccc2N1C(=O)Cc1ccc(OC)cc1`, the composite z-score is reported as 0.149.
For `C=C(CCCC)/C(=C/C[C@H](OC(C)=O)c1ccccc1OCCO)c1cc(C(=O)OC)ccc1OC`, the composite z-score was 0.0376.
In the case of `C=CCC(OC(C)=O)[C@@H]1[C@@H](N(Cc2ccc(-c3ccccc3)cc2)C(=O)Cc2ccc(OC)cc2)c2cc(OCCCO)ccc2N1C(=O)Cc1ccc2ccccc2c1` (stereo not given in full), the composite z-score is reported as -0.442.
`COc1ccc(CCNC(=O)[C@@]2(Sc3ccc(C)cc3)CC(=O)N(C3Cc4ccccc4C3)[C@@H]2c2ccc(CO)cc2I)cc1` showed a composite z-score of 0.255.
In the case of `COC(=O)[C@@]1(Cc2ccccc2)N=C(c2ccc(OCCCO)cc2)O[C@H]1c1ccccc1`, the composite z-score is reported as 1.2.
